From PMC7862700, “An all-to-all approach to the identification of sequence-specific readers for epigenetic DNA modifications on cytosine”

Key:
Test in all cases: DAPPL (digital affinity profiling via proximity ligation, sequencing); 10 mM Tris-HCl pH 7.5, 50 mM NaCl, 1 mM DTT, 4% glycerol, room temperature, 30 min; GST-TFs on glutathione beads, 16-mer random dsDNA library, 0.1% formaldehyde crosslink after washing; high values mean tight binding
FEV = molecular target: T1, FEV (Homo sapiens, UniProt Q99581 1-238); conditions: protein: recombinant; tags: N-terminal GST; dsDNA, one strand shown
T1 sequence: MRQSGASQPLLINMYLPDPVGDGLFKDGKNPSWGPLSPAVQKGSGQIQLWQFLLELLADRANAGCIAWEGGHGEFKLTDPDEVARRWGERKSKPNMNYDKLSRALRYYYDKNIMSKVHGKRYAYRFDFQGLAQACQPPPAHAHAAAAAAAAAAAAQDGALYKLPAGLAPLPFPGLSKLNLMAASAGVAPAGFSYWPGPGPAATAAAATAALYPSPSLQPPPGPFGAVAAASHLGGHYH
Method in brief: (§1)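 Human transcription factors carrying a GST fusion were produced in yeast, bound to glutathione beads, tagged with DNA barcodes and pooled together with a tag-only sample. Each pool was held with 200 nmole of a random double-stranded 16-mer DNA library in Tris/NaCl/DTT/glycerol buffer for 30 min at room temperature, then washed, crosslinked in 0.1% formaldehyde, proximity-ligated with BsaI/T4 ligase (1 h, 37 °C), PCR-amplified and sequenced on an Illumina NextSeq500. Binding signal is the read frequency of each hexamer for a given factor divided by its frequency in the tag-only sample.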

ETV5 = ETV5 (Homo sapiens, UniProt P41161 1-510); conditions: protein: recombinant; tags: N-terminal GST; dsDNA, one strand shown
Method in brief: as §1

HSF1 = HSF1 (Homo sapiens, UniProt Q00613 1-529); conditions: protein: recombinant; tags: N-terminal GST; chain copies: 3; dsDNA, one strand shown
Method in brief: as §1

SPIC = molecular target: T2, SPIC (Homo sapiens, UniProt Q8N5J4 1-248); conditions: protein: recombinant; tags: N-terminal GST; dsDNA, one strand shown
T2 sequence: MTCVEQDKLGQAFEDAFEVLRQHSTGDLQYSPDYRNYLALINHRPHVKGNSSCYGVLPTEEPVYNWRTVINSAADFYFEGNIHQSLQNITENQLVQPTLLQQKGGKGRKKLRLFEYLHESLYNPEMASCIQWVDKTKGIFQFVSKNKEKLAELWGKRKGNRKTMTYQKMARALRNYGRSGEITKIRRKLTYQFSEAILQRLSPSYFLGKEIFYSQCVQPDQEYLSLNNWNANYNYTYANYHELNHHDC
Method in brief: as §1

ELF4 = ELF4 (Homo sapiens, UniProt Q99607 1-663); conditions: protein: recombinant; tags: N-terminal GST; dsDNA, one strand shown
Method in brief: as §1

ELK4 = molecular target: T3, ELK4 (Homo sapiens, UniProt P28324-2 1-405); conditions: protein: recombinant; tags: N-terminal GST; dsDNA, one strand shown
T3 sequence: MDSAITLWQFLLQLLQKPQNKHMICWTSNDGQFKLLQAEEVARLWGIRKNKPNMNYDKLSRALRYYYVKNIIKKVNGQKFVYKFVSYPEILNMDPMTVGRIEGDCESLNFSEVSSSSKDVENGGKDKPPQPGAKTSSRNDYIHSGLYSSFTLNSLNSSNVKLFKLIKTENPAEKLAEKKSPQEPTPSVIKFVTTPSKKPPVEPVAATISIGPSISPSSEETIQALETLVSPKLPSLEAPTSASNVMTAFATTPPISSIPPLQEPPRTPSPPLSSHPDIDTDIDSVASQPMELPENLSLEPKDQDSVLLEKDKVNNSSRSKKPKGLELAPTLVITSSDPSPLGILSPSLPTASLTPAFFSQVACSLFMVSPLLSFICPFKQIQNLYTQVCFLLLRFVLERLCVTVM
Method in brief: as §1

ETV2 = molecular target: T4, ETV2 (Homo sapiens, UniProt O00321 1-342); conditions: protein: recombinant; tags: N-terminal GST; dsDNA, one strand shown
T4 sequence: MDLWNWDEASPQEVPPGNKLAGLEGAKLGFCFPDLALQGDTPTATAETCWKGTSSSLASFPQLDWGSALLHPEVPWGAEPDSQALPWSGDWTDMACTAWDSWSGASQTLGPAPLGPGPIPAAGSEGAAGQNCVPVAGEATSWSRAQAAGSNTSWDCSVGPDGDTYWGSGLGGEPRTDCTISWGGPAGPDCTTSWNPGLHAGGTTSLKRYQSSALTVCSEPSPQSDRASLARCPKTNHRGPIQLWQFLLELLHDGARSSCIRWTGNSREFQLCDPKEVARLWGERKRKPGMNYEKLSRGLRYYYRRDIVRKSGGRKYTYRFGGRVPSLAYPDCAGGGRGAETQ
Method in brief: as §1

ELF3 = molecular target: T5, ELF3 (Homo sapiens, UniProt P78545 1-371); conditions: protein: recombinant; tags: N-terminal GST; dsDNA, one strand shown
T5 sequence: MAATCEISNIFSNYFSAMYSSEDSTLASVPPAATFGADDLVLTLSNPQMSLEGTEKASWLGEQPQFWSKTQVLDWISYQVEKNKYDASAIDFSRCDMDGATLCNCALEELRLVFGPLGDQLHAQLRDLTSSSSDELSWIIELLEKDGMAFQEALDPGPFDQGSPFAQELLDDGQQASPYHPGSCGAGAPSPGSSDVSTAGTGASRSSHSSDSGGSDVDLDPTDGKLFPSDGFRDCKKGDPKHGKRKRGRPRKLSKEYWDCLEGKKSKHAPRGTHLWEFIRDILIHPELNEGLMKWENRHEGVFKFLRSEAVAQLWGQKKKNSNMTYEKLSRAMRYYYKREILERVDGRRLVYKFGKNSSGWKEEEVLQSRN
Method in brief: as §1

CRX = CRX (Homo sapiens, UniProt O43186 1-299); conditions: protein: recombinant; tags: N-terminal GST; dsDNA, one strand shown
Method in brief: as §1

ETV1 = ETV1 (Homo sapiens, UniProt P50549 1-477); conditions: protein: recombinant; tags: N-terminal GST; dsDNA, one strand shown
Method in brief: as §1

ERF = molecular target: T6, ERF (Homo sapiens, UniProt P50548 1-548); conditions: protein: recombinant; tags: N-terminal GST; dsDNA, one strand shown
T6 sequence: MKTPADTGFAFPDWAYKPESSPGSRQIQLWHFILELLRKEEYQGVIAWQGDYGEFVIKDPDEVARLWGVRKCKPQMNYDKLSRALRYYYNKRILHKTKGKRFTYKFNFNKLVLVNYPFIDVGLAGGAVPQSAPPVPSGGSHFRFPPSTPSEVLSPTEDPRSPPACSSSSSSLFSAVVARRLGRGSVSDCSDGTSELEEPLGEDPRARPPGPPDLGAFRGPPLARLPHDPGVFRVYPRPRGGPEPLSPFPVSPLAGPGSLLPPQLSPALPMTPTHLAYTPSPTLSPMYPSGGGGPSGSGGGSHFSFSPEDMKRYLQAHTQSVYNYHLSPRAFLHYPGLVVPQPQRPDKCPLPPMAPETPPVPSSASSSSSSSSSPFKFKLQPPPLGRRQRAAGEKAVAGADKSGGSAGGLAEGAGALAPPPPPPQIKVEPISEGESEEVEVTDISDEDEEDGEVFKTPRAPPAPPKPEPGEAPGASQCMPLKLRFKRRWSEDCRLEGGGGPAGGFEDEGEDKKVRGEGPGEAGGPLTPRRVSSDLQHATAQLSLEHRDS
Method in brief: as §1

ETV3L = molecular target: T7, ETV3L (Homo sapiens, UniProt Q6ZN32 1-361); conditions: protein: recombinant; tags: N-terminal GST; dsDNA, one strand shown
T7 sequence: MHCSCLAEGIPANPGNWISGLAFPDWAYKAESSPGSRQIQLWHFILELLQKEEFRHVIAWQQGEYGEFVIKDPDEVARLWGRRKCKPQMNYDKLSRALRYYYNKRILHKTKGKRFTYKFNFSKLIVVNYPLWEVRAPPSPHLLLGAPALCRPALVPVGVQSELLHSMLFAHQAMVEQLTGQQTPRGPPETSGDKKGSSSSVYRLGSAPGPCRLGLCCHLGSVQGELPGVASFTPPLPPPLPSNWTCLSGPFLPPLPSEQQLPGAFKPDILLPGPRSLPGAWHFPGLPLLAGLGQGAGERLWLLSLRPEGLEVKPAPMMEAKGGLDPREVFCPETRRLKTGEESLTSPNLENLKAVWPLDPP
Method in brief: as §1

ETS2 = molecular target: T8, ETS2 (Homo sapiens, UniProt P15036 1-469); conditions: protein: recombinant; tags: N-terminal GST; dsDNA, one strand shown
T8 sequence: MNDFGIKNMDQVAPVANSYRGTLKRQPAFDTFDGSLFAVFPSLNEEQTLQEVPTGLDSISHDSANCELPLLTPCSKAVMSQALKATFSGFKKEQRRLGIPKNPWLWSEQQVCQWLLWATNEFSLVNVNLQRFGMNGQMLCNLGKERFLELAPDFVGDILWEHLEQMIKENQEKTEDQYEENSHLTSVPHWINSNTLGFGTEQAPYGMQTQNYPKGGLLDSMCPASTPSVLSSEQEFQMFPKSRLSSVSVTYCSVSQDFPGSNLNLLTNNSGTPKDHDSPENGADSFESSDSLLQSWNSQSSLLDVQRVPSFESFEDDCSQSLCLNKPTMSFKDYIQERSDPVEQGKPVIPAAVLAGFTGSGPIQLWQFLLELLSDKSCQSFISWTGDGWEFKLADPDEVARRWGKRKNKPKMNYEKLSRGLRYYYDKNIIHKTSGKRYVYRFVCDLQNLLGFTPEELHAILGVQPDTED
Method in brief: as §1

SPDEF = molecular target: T9, SPDEF (Homo sapiens, UniProt O95238 1-335); conditions: protein: recombinant; tags: N-terminal GST; dsDNA, one strand shown
T9 sequence: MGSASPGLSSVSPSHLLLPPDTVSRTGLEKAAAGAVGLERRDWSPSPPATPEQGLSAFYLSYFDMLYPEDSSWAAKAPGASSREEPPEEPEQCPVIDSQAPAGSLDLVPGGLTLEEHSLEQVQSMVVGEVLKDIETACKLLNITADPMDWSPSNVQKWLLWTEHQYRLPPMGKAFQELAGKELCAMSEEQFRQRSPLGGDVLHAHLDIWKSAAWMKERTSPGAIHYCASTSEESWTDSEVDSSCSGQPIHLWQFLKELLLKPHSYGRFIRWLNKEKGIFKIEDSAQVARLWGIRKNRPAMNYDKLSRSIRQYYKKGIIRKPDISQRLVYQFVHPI
Method in brief: as §1

ETV7 = molecular target: T10, ETV7 (Homo sapiens, UniProt Q9Y603 1-341); conditions: protein: recombinant; tags: N-terminal GST; dsDNA, one strand shown
T10 sequence: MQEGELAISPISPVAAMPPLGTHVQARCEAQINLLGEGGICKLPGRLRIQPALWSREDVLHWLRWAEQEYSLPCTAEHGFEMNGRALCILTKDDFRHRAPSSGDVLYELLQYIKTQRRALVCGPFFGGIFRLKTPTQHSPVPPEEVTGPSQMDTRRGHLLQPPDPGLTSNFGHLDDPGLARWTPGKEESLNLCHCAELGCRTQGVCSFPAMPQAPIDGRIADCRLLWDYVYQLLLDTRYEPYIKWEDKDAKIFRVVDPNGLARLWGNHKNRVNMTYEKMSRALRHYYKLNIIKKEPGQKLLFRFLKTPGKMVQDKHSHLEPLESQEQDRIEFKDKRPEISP
Method in brief: as §1

ELF5 = molecular target: T11, ELF5 (Homo sapiens, UniProt Q9UKW6-2 1-255); conditions: protein: recombinant; tags: N-terminal GST; dsDNA, one strand shown
T11 sequence: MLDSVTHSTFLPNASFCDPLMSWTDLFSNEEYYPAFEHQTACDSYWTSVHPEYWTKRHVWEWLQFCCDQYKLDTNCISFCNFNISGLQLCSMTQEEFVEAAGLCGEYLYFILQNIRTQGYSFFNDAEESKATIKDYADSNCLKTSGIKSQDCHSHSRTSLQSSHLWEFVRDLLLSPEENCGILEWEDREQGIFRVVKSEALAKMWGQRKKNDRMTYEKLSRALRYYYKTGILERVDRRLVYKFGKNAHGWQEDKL
Method in brief: as §1

ETV3 = molecular target: T12, ETV3 (Homo sapiens, UniProt P41162-2 1-143); conditions: protein: recombinant; tags: N-terminal GST; dsDNA, one strand shown
T12 sequence: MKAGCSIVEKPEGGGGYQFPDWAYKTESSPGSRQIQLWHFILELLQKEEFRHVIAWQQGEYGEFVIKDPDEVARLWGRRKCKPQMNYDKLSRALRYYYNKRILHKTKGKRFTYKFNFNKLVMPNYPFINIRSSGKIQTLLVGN
Method in brief: as §1

ETV6 = ETV6 (Homo sapiens, UniProt P41212 1-452); conditions: protein: recombinant; tags: N-terminal GST; dsDNA, one strand shown
Method in brief: as §1

Sequence of ETV6 (P41212 whole entry): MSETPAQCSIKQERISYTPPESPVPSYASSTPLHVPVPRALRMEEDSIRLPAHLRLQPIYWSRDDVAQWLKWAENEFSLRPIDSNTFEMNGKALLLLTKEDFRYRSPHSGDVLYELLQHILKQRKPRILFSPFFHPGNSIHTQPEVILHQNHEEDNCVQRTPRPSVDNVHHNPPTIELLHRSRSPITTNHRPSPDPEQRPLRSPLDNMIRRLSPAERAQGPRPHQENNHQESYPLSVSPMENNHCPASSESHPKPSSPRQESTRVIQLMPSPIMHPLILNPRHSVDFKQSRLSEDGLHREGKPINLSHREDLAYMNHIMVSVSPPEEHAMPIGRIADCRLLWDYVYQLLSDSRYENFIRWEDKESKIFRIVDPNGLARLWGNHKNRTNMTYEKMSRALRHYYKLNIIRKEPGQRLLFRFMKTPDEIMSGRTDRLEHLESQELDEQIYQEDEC
Sequence of ETV1 (P50549 whole entry): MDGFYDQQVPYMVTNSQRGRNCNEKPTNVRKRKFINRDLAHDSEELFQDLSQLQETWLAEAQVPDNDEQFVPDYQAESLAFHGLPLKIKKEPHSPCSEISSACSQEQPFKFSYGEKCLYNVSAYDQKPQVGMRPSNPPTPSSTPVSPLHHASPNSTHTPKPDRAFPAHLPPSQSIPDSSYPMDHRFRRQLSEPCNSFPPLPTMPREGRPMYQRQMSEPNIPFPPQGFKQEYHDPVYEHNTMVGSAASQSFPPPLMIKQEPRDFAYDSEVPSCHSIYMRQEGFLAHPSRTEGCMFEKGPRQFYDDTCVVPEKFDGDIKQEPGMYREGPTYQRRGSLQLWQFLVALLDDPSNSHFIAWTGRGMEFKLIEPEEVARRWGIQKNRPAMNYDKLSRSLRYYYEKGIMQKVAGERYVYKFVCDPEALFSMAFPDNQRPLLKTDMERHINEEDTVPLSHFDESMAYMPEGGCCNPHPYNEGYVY
Sequence of HSF1 (Q00613 whole entry): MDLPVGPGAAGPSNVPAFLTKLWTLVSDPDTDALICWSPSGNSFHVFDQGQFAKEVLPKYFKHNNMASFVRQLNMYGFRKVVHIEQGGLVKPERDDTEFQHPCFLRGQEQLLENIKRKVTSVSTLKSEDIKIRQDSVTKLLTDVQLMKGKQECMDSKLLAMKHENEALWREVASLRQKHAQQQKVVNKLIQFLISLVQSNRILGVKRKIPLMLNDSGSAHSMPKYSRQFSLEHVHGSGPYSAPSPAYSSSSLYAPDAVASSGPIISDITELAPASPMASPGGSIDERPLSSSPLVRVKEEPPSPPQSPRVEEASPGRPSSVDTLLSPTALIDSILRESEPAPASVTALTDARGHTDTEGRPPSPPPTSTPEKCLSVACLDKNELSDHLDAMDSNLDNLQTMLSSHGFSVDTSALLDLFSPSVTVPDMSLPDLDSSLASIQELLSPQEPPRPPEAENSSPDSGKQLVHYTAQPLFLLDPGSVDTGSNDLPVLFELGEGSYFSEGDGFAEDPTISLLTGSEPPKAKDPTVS
Sequence of CRX (O43186 whole entry): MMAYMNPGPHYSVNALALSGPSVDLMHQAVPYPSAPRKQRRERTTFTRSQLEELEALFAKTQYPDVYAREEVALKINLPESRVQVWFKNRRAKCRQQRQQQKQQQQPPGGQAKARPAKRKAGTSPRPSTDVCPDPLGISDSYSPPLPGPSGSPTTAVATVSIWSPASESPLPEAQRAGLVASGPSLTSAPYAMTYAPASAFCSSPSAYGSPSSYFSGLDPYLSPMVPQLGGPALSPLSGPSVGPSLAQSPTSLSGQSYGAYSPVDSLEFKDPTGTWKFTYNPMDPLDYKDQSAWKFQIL
Sequence of ETV5 (P41161 whole entry): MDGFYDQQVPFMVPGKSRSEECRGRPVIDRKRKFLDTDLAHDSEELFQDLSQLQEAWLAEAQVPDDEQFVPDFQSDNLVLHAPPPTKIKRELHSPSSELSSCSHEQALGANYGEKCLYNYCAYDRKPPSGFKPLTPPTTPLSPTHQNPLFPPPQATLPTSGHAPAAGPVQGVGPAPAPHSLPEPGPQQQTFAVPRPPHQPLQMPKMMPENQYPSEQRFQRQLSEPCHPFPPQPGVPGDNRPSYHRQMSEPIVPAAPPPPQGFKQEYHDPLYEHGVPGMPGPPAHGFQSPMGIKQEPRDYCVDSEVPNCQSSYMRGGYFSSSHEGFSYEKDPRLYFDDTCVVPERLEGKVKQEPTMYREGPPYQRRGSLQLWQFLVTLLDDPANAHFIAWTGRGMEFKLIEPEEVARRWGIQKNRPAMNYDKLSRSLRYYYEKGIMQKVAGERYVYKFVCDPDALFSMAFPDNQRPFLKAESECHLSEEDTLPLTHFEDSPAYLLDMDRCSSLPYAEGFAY
Sequence of ELF4 (Q99607 whole entry): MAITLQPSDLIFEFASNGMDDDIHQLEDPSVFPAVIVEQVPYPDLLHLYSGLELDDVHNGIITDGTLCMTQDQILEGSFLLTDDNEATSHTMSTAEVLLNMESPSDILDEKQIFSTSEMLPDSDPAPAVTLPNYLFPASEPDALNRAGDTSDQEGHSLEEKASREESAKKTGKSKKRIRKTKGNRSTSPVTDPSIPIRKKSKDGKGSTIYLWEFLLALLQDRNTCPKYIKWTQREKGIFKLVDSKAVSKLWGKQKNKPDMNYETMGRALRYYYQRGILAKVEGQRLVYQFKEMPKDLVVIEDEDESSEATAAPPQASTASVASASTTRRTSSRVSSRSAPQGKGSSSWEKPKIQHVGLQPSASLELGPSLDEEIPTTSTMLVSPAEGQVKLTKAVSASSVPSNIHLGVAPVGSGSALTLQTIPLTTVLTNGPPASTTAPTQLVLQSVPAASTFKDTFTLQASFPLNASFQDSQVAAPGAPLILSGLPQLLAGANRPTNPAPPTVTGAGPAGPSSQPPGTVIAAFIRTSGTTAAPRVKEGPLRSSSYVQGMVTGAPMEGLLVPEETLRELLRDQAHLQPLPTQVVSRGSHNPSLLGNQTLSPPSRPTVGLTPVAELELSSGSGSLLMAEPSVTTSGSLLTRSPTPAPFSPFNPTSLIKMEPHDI

Sequence: ACTAAC
- binding signal (FEV): 1.25 fold enrichment (6-mer frequency, TF over GST control)
- binding signal (ETV5): 1.26 fold enrichment (6-mer frequency, TF over GST control)
- binding signal (HSF1): 1.08 fold enrichment (6-mer frequency, TF over GST control)
- binding signal (SPIC): 1.27 fold enrichment (6-mer frequency, TF over GST control)
- binding signal (ELF4): 1.33 fold enrichment (6-mer frequency, TF over GST control)
- binding signal (ELK4): 1.19 fold enrichment (6-mer frequency, TF over GST control)
- binding signal (ETV2): 1.19 fold enrichment (6-mer frequency, TF over GST control)
- binding signal (ELF3): 1.25 fold enrichment (6-mer frequency, TF over GST control)
- binding signal (CRX): 1.18 fold enrichment (6-mer frequency, TF over GST control)
- binding signal (ETV1): 1.25 fold enrichment (6-mer frequency, TF over GST control)
- binding signal (ERF): 1.34 fold enrichment (6-mer frequency, TF over GST control)
- binding signal (ETV3L): 1.29 fold enrichment (6-mer frequency, TF over GST control)
- binding signal (ETS2): 1.29 fold enrichment (6-mer frequency, TF over GST control)
- binding signal (SPDEF): 1.2 fold enrichment (6-mer frequency, TF over GST control)
- binding signal (ETV7): 1.21 fold enrichment (6-mer frequency, TF over GST control)
- binding signal (ELF5): 1.29 fold enrichment (6-mer frequency, TF over GST control)
- binding signal (ETV3): 1.24 fold enrichment (6-mer frequency, TF over GST control)
- binding signal (ETV6): 1.22 fold enrichment (6-mer frequency, TF over GST control)
